Inconclusive results are not listed. Active and inactive are the calls of the source. Unless noted, calls come from the whole dose curve.
Legend:
[1] = Nuclear factor erythroid 2-related factor 2/antioxidant responsive element (Nrf2/ARE) small molecule agonists: qHTS cell viability counter screen in human keratinocytes (AID 1919968; active = well fitted curve in the direction sought with a large enough effect in the repeat runs; an effect the other way counts as inactive or inconclusive; note: nearly all actives have a fitted effect of over 55% in size; note: potency is the fitted concentration of half-maximal effect)
Procedure, shortened: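 In human HaCaT keratinocytes stably expressing an ARE-driven luciferase, compound exposure lasted 23 h at 37 C under 5% CO2. Viable cells are quantified with a protease-based fluorogenic reagent (CellTiter-Fluor) read 1 h after addition.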

[2] = Nuclear factor erythroid 2-related factor 2/antioxidant responsive element (Nrf2/ARE) small molecule agonists: luciferase reporter gene qHTS assay in human keratinocytes (AID 1919969); note: nearly all actives have a fitted effect of over 35% in size; note: potency is the fitted concentration of half-maximal effect
[3] = molecular target: Gonadotropin-releasing hormone receptor (Homo sapiens) (UniProt P30968); experiment: Human gonadotropin-releasing hormone receptor (GnRHR) small molecule agonists, calcium flux assay in GnRHR-HEK293 cells (AID 1920063); note: nearly all actives have a fitted effect of over 35% in size
Procedure, shortened: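 Intracellular calcium rise is the read-out: engineered human GnRHR HEK293 cells, dye-loaded, are exposed to DMSO-dissolved compounds and fluorescence at Ex/Em 480/540 is tracked for 3 min.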

[4] = molecular target: KiSS-1 receptor (Homo sapiens) (UniProt Q969F8); experiment: Human kisspeptin (KISS1R) small molecule agonists, calcium flux assay in KISS1R-HEK293 cells (AID 1920064; active = well fitted curve in the direction sought with a large enough effect in the repeat runs; an effect the other way counts as inactive or inconclusive)
Procedure, shortened: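 Concentration-response testing used 15 concentrations in triplicate on human KISS1R-expressing HEK293 cells. Calcium-dependent fluorescence (Ex/Em 480/540) was followed kinetically for 3 min after compound transfer.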

[5] = G protein-coupled receptor (GPCR) small molecule agonists, calcium flux assay: HEK293 wild type cell line counter screen (AID 1920065)
Procedure, shortened: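 Fluorescence intensity signals activation. After overnight (18 h) culture and a 1 h calcium dye load at 37 C, compounds are added by pin tool and the plate read at 480/540 nm for 3 min in 1 s steps.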

[6] = p53 small molecule agonists, cell-based qHTS assay with rat liver microsomes (AID 1963578)
Procedure, shortened: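 Read-out is beta-lactamase reporter fluorescence (LiveBLAzer, 2 h, room temperature, dark) in p53RE-bla cells treated 16 h at 37 C with compound, rat liver microsomes and NADPH, both 0.5 mg/mL final.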

[7] = p53 small molecule agonists, cell-based qHTS assay with human liver microsomes: qHTS cell viability counter screen (AID 1963579); note: nearly all actives have a fitted effect of over 45% in size
Procedure, shortened: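 Cells carrying the p53 response-element beta-lactamase reporter are treated for 16 h at 37 C with test compounds in the presence of human liver microsomes and NADPH (both 0.5 mg/mL final); ATP-based CellTiter-Glo luminescence then reports viability.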

[8] = p53 small molecule agonists, cell-based qHTS assay with rat liver microsomes: qHTS cell viability counter screen (AID 1963580); note: nearly all actives have a fitted effect of over 45% in size
Procedure, shortened: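 Luminescent ATP readout (CellTiter-Glo, 30 min at room temperature) reports viability of p53RE-bla HCT-116 cells after 16 h at 37 C with test compounds under metabolic activation by rat liver microsomes and NADPH at 0.5 mg/mL final each.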

[9] = p53 small molecule agonists, cell-based qHTS assay: qHTS cell viability counter screen (AID 1963581); note: nearly all actives have a fitted effect of over 45% in size
Procedure, shortened: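 Luminescence from CellTiter-Glo, reflecting ATP content, serves as the cytotoxicity measure; it is taken after the 2 h reporter substrate step in HCT-116 p53RE-bla cells dosed for 16 h at 37 C.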

[10] = p53 small molecule agonists, cell-based qHTS assay (AID 1963582; active = well fitted activation curve with a large enough effect in the signal ratio in the repeat runs, not every such curve was filed as active; the % refers to the signal ratio; note: potency is the fitted concentration of half-maximal effect)
Procedure, shortened: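 After plating, p53RE-bla cells sat 5 h in the incubator; compounds or DMSO vehicle were pinned in; a 16 h incubation at 37 C followed; FRET substrate was added and, 2 h later at RT, fluorescence was measured.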

[11] = molecular target: 5-hydroxytryptamine receptor 2A (Homo sapiens) (UniProt P28223); experiment: 5-hydroxytryptamine receptor 2A (HTR2A) small molecule antagonists, cell-based qHTS assay (AID 1963586); note: nearly all actives have a fitted effect of over 45% in size
Procedure, shortened: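 CHO cells stably expressing human HTR2A were plated for 18 h at 37 C, then loaded with calcium dye for 1 h. Compounds were preincubated 5 min at room temperature before DOI (4 nM solution) was added. Kinetic fluorescence was read for 3 min.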

[12] = molecular target: 5-hydroxytryptamine receptor 2A (Homo sapiens) (UniProt P28223); experiment: 5-hydroxytryptamine receptor 2A (HTR2A) small molecule agonists, cell-based qHTS assay (AID 1963587); note: nearly all actives have a fitted effect of over 30% in size
Procedure, shortened: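 HTR2A-CHO cells, plated 18 h at 37 C/5% CO2, dye-loaded 1 h at 37 C; compounds in DMSO added by pin tool (agonist mode). Intracellular calcium flux read as kinetic fluorescence on FDSS over 2 min at 1 s intervals.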

[13] = molecular target: Muscarinic acetylcholine receptor M1 (Homo sapiens) (UniProt P11229); experiment: Cholinergic receptor muscarinic 1 (CHRM1) small molecule antagonists, cell-based qHTS assay (AID 1963588); note: nearly all actives have a fitted effect of over 40% in size
Procedure, shortened: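 Compounds were tested at 15 concentrations in three independent runs. Dye-loaded CHRM1-CHO cells were exposed 5 min at room temperature before stimulation by acetylcholine added at 50nM. Intracellular calcium was read kinetically on FDSS for 3 min.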

[14] = cAMP Responsive Elements (CRE) small molecule agonists, cell-based qHTS assay (AID 1963590)
Procedure, shortened: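 Compound exposure lasted 3 h at 37 C/5% CO2 in CRE-bla HEK 293T cells grown in assay medium with 10% dialyzed FBS and 25 mM HEPES. Reporter signal came from LiveBLAzer B/G FRET substrate, 2 h, room temperature.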

[15] = molecular target: Beta-2 adrenergic receptor (Homo sapiens) (UniProt P07550); experiment: Adrenergic beta2 receptor (ADRB2) small molecule antagonists, cell-based qHTS assay (AID 1963592); note: series mostly up to about 92 µM; nearly all actives have a fitted effect of over 50% in size
Procedure, shortened: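 Assay format: CHO-ADRB2 cells, 18-20hr seeding at 37C/5% CO2, then compound plus 1nM isoproterenol agonist mix for 0.5hr RT. Homogeneous time-resolved fluorescence cAMP detection after 1hr, expressed as 665/615 nm ratio.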

[16] = molecular target: D(2) dopamine receptor (Homo sapiens) (UniProt P14416); experiment: Dopamine D2 receptor (DRD2) small molecule antagonists, cell-based qHTS assay (AID 1963595; active = well fitted inhibition curve with a large enough effect in the signal ratio in the repeat runs, with a control signal flat; the % refers to the signal ratio)
Procedure, shortened: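 In this cell-based antagonist screen, compounds act for 10 min at room temperature before a 30 min challenge with 12 nM quinpirole and 200 nM NKH477. cAMP is quantified by HTRF competition in DRD2-HEK293 cells containing 0.1 mM Ro20-1724.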

[17] = molecular target: Muscarinic acetylcholine receptor M1 (Homo sapiens) (UniProt P11229); experiment: Cholinergic receptor muscarinic 1 (CHRM1) small molecule agonists, cell-based qHTS assay (AID 1963589); note: nearly all actives have a fitted effect of over 35% in size
Procedure, shortened: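 Fluorescent calcium dye reports M1 activation in stably transfected CHO cells. Compounds, 15 concentrations, added after 1 h dye loading at 37 C; kinetic reading at 1 sec intervals.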

[18] = molecular target: D(2) dopamine receptor (Homo sapiens) (UniProt P14416); experiment: Dopamine D2 receptor (DRD2) small molecule agonists, cell-based qHTS assay (AID 1963594); note: nearly all actives have a fitted effect of over 35% in size
Procedure, shortened: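 HEK293 cells stably expressing DRD2 were cultured 24 h at 37 C, then given Ro20-1724 (0.1 mM final) and compounds for 10 min at room temperature. NKH477 (200nM) was then added for 30 min. cAMP was read by HTRF.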

[19] = cAMP Responsive Elements (CRE) small molecule antagonists, cell-based qHTS assay (AID 1963591; active = well fitted inhibition curve with a large enough effect in the signal ratio in the repeat runs, not every such curve was filed as active; the % refers to the signal ratio)
Procedure, shortened: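 Stimulation used NKH477 at a final 0.25 uM for 3 h in compound-treated CRE-bla HEK293T cells, seeded 18 h beforehand. Reporter activity was measured with LiveBLAzer B/G FRET substrate after 2 h at room temperature.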
% is set by controls: 0 for no effect and ±100 for the full control effect.

Beta-2 adrenergic receptor (Homo sapiens), sequence (P07550 whole entry, looked up): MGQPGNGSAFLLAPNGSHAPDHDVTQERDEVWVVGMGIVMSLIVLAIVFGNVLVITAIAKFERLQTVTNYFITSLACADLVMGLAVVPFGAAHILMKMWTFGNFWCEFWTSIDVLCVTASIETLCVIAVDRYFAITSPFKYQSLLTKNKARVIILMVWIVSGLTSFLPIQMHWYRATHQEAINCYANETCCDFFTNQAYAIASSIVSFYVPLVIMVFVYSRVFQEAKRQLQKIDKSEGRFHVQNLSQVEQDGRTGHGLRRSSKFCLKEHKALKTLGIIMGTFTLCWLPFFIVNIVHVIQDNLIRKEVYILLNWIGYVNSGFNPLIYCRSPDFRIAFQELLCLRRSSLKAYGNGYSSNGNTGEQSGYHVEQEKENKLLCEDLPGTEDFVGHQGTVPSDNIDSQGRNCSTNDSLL
Muscarinic acetylcholine receptor M1 (Homo sapiens), sequence (P11229 whole entry, looked up): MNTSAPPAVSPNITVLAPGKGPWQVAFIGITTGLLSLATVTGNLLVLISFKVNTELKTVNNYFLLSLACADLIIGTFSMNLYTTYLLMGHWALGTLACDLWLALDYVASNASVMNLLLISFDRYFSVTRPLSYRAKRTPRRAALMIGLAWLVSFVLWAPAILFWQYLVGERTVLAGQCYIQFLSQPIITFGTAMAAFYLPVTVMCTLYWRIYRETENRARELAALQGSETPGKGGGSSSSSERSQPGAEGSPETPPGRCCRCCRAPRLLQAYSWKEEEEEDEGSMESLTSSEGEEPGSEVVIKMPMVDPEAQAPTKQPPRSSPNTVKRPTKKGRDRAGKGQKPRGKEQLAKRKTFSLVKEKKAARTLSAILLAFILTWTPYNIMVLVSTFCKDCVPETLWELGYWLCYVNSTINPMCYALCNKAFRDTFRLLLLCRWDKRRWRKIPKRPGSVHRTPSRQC
D(2) dopamine receptor (Homo sapiens), sequence (P14416 whole entry, looked up): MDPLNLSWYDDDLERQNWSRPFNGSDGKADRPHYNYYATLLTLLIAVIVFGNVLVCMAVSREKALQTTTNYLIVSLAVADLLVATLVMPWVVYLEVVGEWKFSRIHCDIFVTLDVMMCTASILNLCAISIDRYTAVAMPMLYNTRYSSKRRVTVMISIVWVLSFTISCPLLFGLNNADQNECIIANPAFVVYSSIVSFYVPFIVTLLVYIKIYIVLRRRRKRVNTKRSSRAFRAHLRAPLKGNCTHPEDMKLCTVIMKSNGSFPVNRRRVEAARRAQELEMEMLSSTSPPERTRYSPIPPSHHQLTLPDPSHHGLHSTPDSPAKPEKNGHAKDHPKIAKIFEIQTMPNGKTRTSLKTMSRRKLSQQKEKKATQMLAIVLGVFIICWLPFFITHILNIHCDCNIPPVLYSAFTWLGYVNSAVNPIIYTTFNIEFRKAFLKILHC
KiSS-1 receptor (Homo sapiens), sequence (Q969F8 whole entry, looked up): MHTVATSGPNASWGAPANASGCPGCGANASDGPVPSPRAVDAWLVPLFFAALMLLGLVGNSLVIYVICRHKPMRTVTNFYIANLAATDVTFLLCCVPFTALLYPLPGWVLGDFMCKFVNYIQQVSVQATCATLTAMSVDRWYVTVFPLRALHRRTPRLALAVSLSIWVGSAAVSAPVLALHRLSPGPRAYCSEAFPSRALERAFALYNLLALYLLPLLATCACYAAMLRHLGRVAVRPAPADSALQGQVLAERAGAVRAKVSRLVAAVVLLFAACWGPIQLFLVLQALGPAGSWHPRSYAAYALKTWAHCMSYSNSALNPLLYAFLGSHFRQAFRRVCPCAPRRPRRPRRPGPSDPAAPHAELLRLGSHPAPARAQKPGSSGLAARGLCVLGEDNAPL
5-hydroxytryptamine receptor 2A (Homo sapiens), sequence (P28223 whole entry, looked up): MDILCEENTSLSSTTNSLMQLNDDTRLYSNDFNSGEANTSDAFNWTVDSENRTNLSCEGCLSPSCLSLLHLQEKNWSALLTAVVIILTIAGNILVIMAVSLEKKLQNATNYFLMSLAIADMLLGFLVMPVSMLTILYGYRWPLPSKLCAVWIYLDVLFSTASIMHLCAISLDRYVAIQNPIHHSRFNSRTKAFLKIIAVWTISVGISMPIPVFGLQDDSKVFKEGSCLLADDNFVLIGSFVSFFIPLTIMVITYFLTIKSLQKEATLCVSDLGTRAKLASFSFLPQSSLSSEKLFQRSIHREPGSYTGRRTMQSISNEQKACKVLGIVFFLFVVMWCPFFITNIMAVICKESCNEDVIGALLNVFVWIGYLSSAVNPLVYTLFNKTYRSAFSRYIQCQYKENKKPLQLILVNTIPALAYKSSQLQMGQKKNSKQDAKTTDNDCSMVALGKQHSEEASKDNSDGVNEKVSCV
Gonadotropin-releasing hormone receptor (Homo sapiens), sequence (P30968 whole entry, looked up): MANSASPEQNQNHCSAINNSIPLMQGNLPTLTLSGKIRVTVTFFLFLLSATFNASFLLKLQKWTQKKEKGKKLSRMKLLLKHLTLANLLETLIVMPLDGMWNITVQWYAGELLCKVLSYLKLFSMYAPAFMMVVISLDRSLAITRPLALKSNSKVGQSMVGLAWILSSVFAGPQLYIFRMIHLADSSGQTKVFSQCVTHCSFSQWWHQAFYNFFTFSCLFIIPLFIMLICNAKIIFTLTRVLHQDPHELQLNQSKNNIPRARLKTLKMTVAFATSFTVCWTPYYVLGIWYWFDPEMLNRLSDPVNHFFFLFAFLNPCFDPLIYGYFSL

Cc1ccco1
inactive: Potency [1] | Potency [2] | Potency [3] | outcome [4] | outcome [5] | Potency [6] | Potency [7] | Potency [8] | Potency [9] | Potency [10] | Potency [11] | Potency [12] | Potency [13] | Potency [14] | Potency [15] | Potency [16]

CCCCCCCCc1ccc(S(=O)(=O)O)cc1
inactive: Potency [1] | Potency [2] | Potency [3] | outcome [4] | outcome [5] | Potency [6] | Potency [7] | Potency [8] | Potency [9] | Potency [10] | Potency [13] | Potency [17] | Potency [14] | Potency [15] | Potency [18] | Potency [16]

Nc1cc(C(=O)O)ccc1Cl
inactive: Potency [1] | Potency [2] | Potency [3] | outcome [4] | outcome [5] | Potency [6] | Potency [7] | Potency [8] | Potency [9] | Potency [10] | Potency [11] | Potency [12] | Potency [13] | Potency [17] | Potency [14] | Potency [19] | Potency [15] | Potency [18] | Potency [16]

[O]=[Mo](=[O])=[O]
inactive: activity change, negative = cytotoxicity [1] 1.36% [at 19 µM] | activity, positive = activation [2] -5.06% [at 19 µM] | activity change [3] -0.246% [at 11.8 µM, hits give high values] | activation [4] -1.57% [at 15.8 µM] | activation [5] -0.132% [at 11.8 µM] | activation [6] -0.845% [at 13.6 µM] | activity change, negative = cytotoxicity [7] 2.49% [at 13.5 µM] | activity change, negative = cytotoxicity [8] 5.17% [at 13.5 µM] | activity change, negative = cytotoxicity [9] 14.2% [at 13.5 µM] | activation [10] -2.07% [at 13.5 µM] | activity, negative = inhibition [11] -16.5% [at 12.7 µM] | activation [12] 4.75% [at 15.9 µM] | activity, negative = inhibition [13] 1.32% [at 12.6 µM] | activation [17] 0.586% [at 15.8 µM] | activation [14] 0.435% [at 19 µM] | activity change, negative = inhibition [19] 1.4% [at 18.9 µM] | activity change, negative = inhibition [15] -19.7% [at 19 µM] | activation [18] -0.0356% [at 19 µM]

CC(=O)Nc1ccccc1C
inactive: Potency [1] | Potency [2] | Potency [3] | outcome [4] | outcome [5] | Potency [6] | Potency [7] | Potency [8] | Potency [10] | Potency [11] | Potency [12] | Potency [13] | Potency [17] | Potency [14] | Potency [19] | Potency [15] | Potency [18] | Potency [16]

CC(=O)c1ccc(Cl)c(Cl)c1Cl
inactive: Potency [1] | Potency [2] | Potency [3] | outcome [4] | outcome [5] | Potency [6] | Potency [7] | Potency [8] | Potency [9] | Potency [10] | Potency [12] | Potency [13] | Potency [17] | Potency [14] | Potency [19] | Potency [15] | Potency [16]

N=C1N=C(N)c2ccccc21
inactive: Potency [3] | outcome [4] | outcome [5] | Potency [6] | Potency [7] | Potency [8] | Potency [9] | Potency [11] | Potency [12] | Potency [13] | Potency [17] | Potency [19] | Potency [18] | Potency [16]
active: Potency [1] 61.1 µM | Potency [2] 27.3 µM | Potency [10] 36.3 µM
